This passage reports outcome and AC50 results from PubChem BioAssay (EPA / NIEHS).

Read-out in experiment [1]: Human Leukocyte Antigen - DR isotype (HLADR), HLA-DRA (gene 3122)
Briefly: BSK_3C_HLADR: BioMAP Diversity Plus: 3C Assay for Human Leukocyte Antigen - DR isotype (HLADR) Biomarker Activity (AID 2283019).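 As to outcome: ELISA of cell-surface HLA-DR on HUVEC 24 h after dosing.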 The note with it: primary human endothelial cells (HUVEC); actives raise or lower the signal. A digest of the protocol:
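Primary human umbilical vein endothelial cells (3C system) were dosed with compound and cell-surface HLA-DR was quantified by ELISA at 24 h. Activity was fitted bidirectionally against DMSO as negative control and baseline.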

Read-out in experiment [2]: Interleukin-8 (IL8), CXCL8 (gene 3576)
Briefly: BSK_3C_IL8: BioMAP Diversity Plus: 3C Assay for Interleukin-8 (IL8) Biomarker Activity (AID 2283020). The conditions noted are these: primary human endothelial cells (HUVEC); actives raise or lower the signal. A digest of the protocol:
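Primary human umbilical vein endothelial cells were dosed for 24 h. IL-8 was quantified by ELISA and fitted bidirectionally against DMSO. Cytotoxicity was assessed in parallel cultures by SRB staining at 560 nm.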

Read-out in experiment [3]: Monokine induced gamma interferon (MIG), CXCL9 (gene 4283)
Briefly: BSK_3C_MIG: BioMAP Diversity Plus: 3C Assay for Monokine induced gamma interferon (MIG) Biomarker Activity (AID 2283021). The note with it: primary human endothelial cells (HUVEC); actives raise or lower the signal. A digest of the protocol:
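HUVEC primary endothelial cultures dosed with chemical; MIG quantified by ELISA at 24 h. Data fitted bidirectionally against DMSO control, with parallel SRB total-protein staining for cytotoxicity.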

Experiment [4] can be described thus: BSK_3C_SRB: Viability Assessment in the BioMAP Diversity Plus: 3C Assay (AID 2283023).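 Also: fitted both ways against DMSO so a hit may be signal rise or drop.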 The conditions noted are these: primary human endothelial cells (HUVEC). The method, boiled down:
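Primary human umbilical vein endothelial cells in the 3C system were read 24 h after compound dosing. Total protein was stained with 0.1% sulforhodamine B after 10% TCA fixation and read at 560 nm, with bidirectional fitting against DMSO as baseline.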

Read-out in experiment [5]: Matrix Metallopeptidase 1 (MMP1), MMP1 (gene 4312)
Briefly: BSK_BE3C_MMP1: BioMAP Diversity Plus: BE3C Assay for Matrix Metallopeptidase 1 (MMP1) Biomarker Activity (AID 2283024). The conditions noted are these: primary human bronchial epithelial cells; actives raise or lower the signal. A digest of the protocol: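 Human primary bronchial epithelial cells (BE3C system) dosed for 24 h; MMP-1 quantified by ELISA. Bidirectional fit against DMSO; cytotoxicity tracked in parallel cultures by SRB total-protein staining.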

Read-out in experiment [6]: Pselectin, SELP (gene 6403)
Briefly: BSK_4H_Pselectin: BioMAP Diversity Plus: 4H Assay for Pselectin Biomarker Activity (AID 2283026). The conditions noted are these: primary human endothelial cells (HUVEC); actives raise or lower the signal. The method, boiled down:
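Primary human umbilical vein endothelial cells were treated 24 h, and cell-surface P-selectin was then quantified by ELISA. Bidirectional fit versus DMSO; cytotoxicity checked in parallel cultures by SRB total-protein staining.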

Experiment [7] in a line: BSK_4H_SRB: Viability Assessment in the BioMAP Diversity Plus: 4H Assay (AID 2283027).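 Also: cells exposed to compound for 24 h before staining.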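 As to AC50: curves fitted both ways versus DMSO so AC50 may be loss or gain.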 The conditions noted are these: primary human endothelial cells (HUVEC). A digest of the protocol: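 Human umbilical vein endothelial cells were dosed with chemical and, after 24 h, fixed with 10% TCA, stained with 0.1% sulforhodamine B, and read at 560 nm to give total protein as a cytotoxicity measure. Bidirectional fitting relative to DMSO control.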

The nature of experiment [8]: BSK_BE3C_SRB: Viability Assessment in the BioMAP Diversity Plus: BE3C Assay (AID 2283028). The conditions noted are these: primary human bronchial epithelial cells. A digest of the protocol: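 Human primary bronchial epithelial cells were exposed to test chemicals for 24 h. Total protein in parallel cultures was then measured by staining with 0.1% sulforhodamine B after 10% TCA fixation, with absorbance read at 560 nm. Activity was fitted bidirectionally against DMSO.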

Read-out in experiment [9]: Thrombomodulin, THBD (gene 7056)
Briefly: BSK_3C_Thrombomodulin: BioMAP Diversity Plus: 3C Assay for Thrombomodulin Biomarker Activity (AID 2283029). The conditions noted are these: primary human endothelial cells (HUVEC); actives raise or lower the signal. The method, boiled down: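 Human umbilical vein endothelial cells were exposed to chemicals for 24 h; cell-surface thrombomodulin quantified by ELISA, with bidirectional fitting against DMSO baseline.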

Read-out in experiment [10]: Urokinase-type plasminogen activator receptor (uPAR), PLAUR (gene 5329)
Briefly: BSK_4H_uPAR: BioMAP Diversity Plus: 4H Assay for Urokinase-type plasminogen activator receptor (uPAR) Biomarker Activity (AID 2283030). The conditions noted are these: primary human endothelial cells (HUVEC); actives raise or lower the signal. The method, boiled down: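 Primary human umbilical vein endothelial cells were exposed to chemical for 24 h before cell-surface uPAR was quantified by ELISA. Activity was fitted bidirectionally against the DMSO negative control baseline.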

Read-out in experiment [11]: Vascular endothelial growth factor receptor 2 (Homo sapiens) (UniProt P35968)
Briefly: BSK_4H_VEGFRII: BioMAP Diversity Plus: 4H Assay for Vascular endothelial growth factor receptor 2 (VEGFR2) Biomarker Activity (AID 2283031). The conditions noted are these: primary human endothelial cells (HUVEC); actives raise or lower the signal. The method, boiled down:
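Primary human umbilical vein endothelial cells in the BioMAP 4H system were dosed with test chemical, and 24 h later VEGFRII was measured by ELISA. Activity was fitted bidirectionally against DMSO as negative control and baseline.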

Read-out in experiment [12]: Human Leukocyte Antigen - DR isotype (HLADR), HLA-DRA (gene 3122)
Briefly: BSK_BE3C_HLADR: BioMAP Diversity Plus: BE3C Assay for Human Leukocyte Antigen - DR isotype (HLADR) Biomarker Activity (AID 2283032). The conditions noted are these: primary human bronchial epithelial cells; actives raise or lower the signal. A digest of the protocol:
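Human primary bronchial epithelial cells (BE3C system) exposed to compound for 24 hours; cell-surface HLA-DR measured by ELISA, fitted bidirectionally relative to DMSO. Total protein by SRB in parallel cultures tracked cytotoxicity.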

Read-out in experiment [13]: Vascular cell adhesion molecule 1 (VCAM1), VCAM1 (gene 7412)
Briefly: BSK_4H_VCAM1: BioMAP Diversity Plus: 4H Assay for Vascular cell adhesion molecule 1 (VCAM1) Biomarker Activity (AID 2283033). The note with it: primary human endothelial cells (HUVEC); actives raise or lower the signal. A digest of the protocol: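 Primary human umbilical vein endothelial cells, 4H stimulation system, treated for 24 h; cell-surface VCAM-1 quantified by ELISA. Bidirectional fitting against DMSO; cytotoxicity tracked by SRB total-protein staining in parallel cultures.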

Read-out in experiment [14]: Interferon-gamma inducible Protein 10 (IP10), CXCL10 (gene 3627)
Briefly: BSK_BE3C_IP10: BioMAP Diversity Plus: BE3C Assay for Interferon-gamma inducible Protein 10 (IP10) Biomarker Activity (AID 2283034). The note with it: primary human bronchial epithelial cells; actives raise or lower the signal. A digest of the protocol: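 Primary human bronchial epithelial cells, with IP-10 measured by ELISA 24 hours after chemical dosing. Bidirectional fit against DMSO; cytotoxicity checked by SRB total protein staining in parallel cultures.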

Read-out in experiment [15]: Monokine induced gamma interferon (MIG), CXCL9 (gene 4283)
Briefly: BSK_BE3C_MIG: BioMAP Diversity Plus: BE3C Assay for Monokine induced gamma interferon (MIG) Biomarker Activity (AID 2283035). The note with it: primary human bronchial epithelial cells; actives raise or lower the signal. A digest of the protocol: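 ELISA read-out of MIG in human lung bronchial epithelial primary cultures, 24 h post-dosing. Bidirectional curve fit vs DMSO baseline.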

Read-out in experiment [16]: Transforming growth factor beta 1 (TGFb1), TGFB1 (gene 7040)
Briefly: BSK_BE3C_TGFb1: BioMAP Diversity Plus: BE3C Assay for Transforming growth factor beta 1 (TGFb1) Biomarker Activity (AID 2283036). The conditions noted are these: primary human bronchial epithelial cells; actives raise or lower the signal. A digest of the protocol: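 Primary human bronchial epithelial cells dosed with chemical; TGF-b1 measured by ELISA 24 h after dosing. Bidirectional curve fitting against DMSO negative control; SRB total-protein staining in parallel cultures gauged cytotoxicity.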

Read-out in experiment [17]: Plasminogen activator inhibitor-1 (PAI1), SERPINE1 (gene 5054)
Briefly: BSK_BE3C_PAI1: BioMAP Diversity Plus: BE3C Assay for Plasminogen activator inhibitor-1 (PAI1) Biomarker Activity (AID 2283037). The note with it: primary human bronchial epithelial cells; actives raise or lower the signal. The method, boiled down: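 Primary human bronchial epithelial cells (BE3C system) exposed 24 h; PAI-1 quantified by ELISA. Parallel sulforhodamine B staining of total protein flags cytotoxicity. Bidirectional fit versus DMSO.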

Read-out in experiment [18]: urokinase plasminogen activator (uPA), PLAU (gene 5328)
Briefly: BSK_BE3C_uPA: BioMAP Diversity Plus: BE3C Assay for urokinase plasminogen activator (uPA) Biomarker Activity (AID 2283038).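 Also: uPA protein level quantified by ELISA in cell cultures; uPA read one day after compound addition.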 The conditions noted are these: primary human bronchial epithelial cells; actives raise or lower the signal. A digest of the protocol:
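Human primary bronchial epithelial cells were exposed to chemical for 24 h, then uPA levels were measured by ELISA. Responses were fitted bidirectionally against DMSO as negative control and baseline. Parallel SRB staining of total protein gauged overt cytotoxicity.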

Read-out in experiment [19]: Urokinase-type plasminogen activator receptor (uPAR), PLAUR (gene 5329)
Briefly: BSK_BE3C_uPAR: BioMAP Diversity Plus: BE3C Assay for Urokinase-type plasminogen activator receptor (uPAR) Biomarker Activity (AID 2283039).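 Also: cells exposed to compound for one day before measurement.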 The conditions noted are these: primary human bronchial epithelial cells; actives raise or lower the signal. A digest of the protocol: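 Primary human bronchial epithelial cells dosed for 24 h; uPAR quantified by ELISA with bidirectional fitting against DMSO. Overt cytotoxicity assessed in parallel cultures by SRB total-protein staining (0.1% SRB, 560 nm).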

The source made the active and inactive calls. The calls were made as follows: active = hit-call score of the fitted dose curve at least 0.9, where 1 is the maximum; inactive = score below 0.9.

As to `CC(C)NC(=O)N1CC(=O)N(c2cc(Cl)cc(Cl)c2)C1=O`, the result in [1], in experiment [2], in [3], in experiment [4], in experiment [5] and in experiment [6] was inactive. The result in experiment [7], in [8], in [9], in [11], in experiment [12] and in [13] was inactive. Besides, the outcome in experiment [14], in [15], in experiment [16], in experiment [17], in experiment [18] and in experiment [19] was inactive. In addition, the AC50 in experiment [10] is 23.1 µM (active).

With `CCNP(=S)(OC)O/C(C)=C/C(=O)OC(C)C` (stereo unspecified), the outcome in experiment [1], in experiment [2], in [3], in experiment [4], in [5] and in [6] was inactive. The result in experiment [7], in [8], in experiment [9], in experiment [10], in experiment [12] and in experiment [14] was inactive. Moreover, the outcome in experiment [15], in [16], in experiment [17], in experiment [18] and in experiment [19] was inactive.

Turning to `Clc1cccc(C(Cl)(Cl)Cl)n1`, the result in experiment [1], in [2], in experiment [3], in [4], in [5] and in [6] was inactive. In addition, the result in experiment [7], in experiment [8], in experiment [9], in [10], in [11] and in experiment [12] was inactive. Moreover, the outcome in experiment [13], in experiment [14], in [15], in [16], in [17] and in experiment [18] was inactive. Also, in experiment [19], the result was inactive.

Regarding `CCN(CC)c1nc(C)cc(OP(=S)(OC)OC)n1`, the outcome in experiment [1], in [2], in [3], in experiment [6], in [7] and in experiment [8] was inactive. Also, the outcome in experiment [9], in experiment [10], in [14], in experiment [15], in experiment [16] and in [17] was inactive. Besides, the outcome in [18] and in [19] was inactive. Besides, the AC50 in experiment [4] is 29.4 µM (active); in experiment [5], 20 µM (active); in experiment [12], 20 µM (active).

`Cn1c(-c2ccccc2)cc(-c2ccccc2)[n+]1C`: the AC50 is 2.89 µM (active) in [1], 1.65 µM (active) in experiment [7], 3.97 µM (active) in [12] and 16.5 µM (active) in experiment [14]. For the same molecule, the result in experiment [2], in experiment [3], in experiment [4], in [5], in experiment [6] and in experiment [8] was inactive. The outcome in experiment [9], in [10], in [15], in experiment [16], in experiment [17] and in experiment [18] was inactive. In [19], the outcome was inactive.

For `Nc1c(Cl)c(F)nc(OCC(=O)O)c1Cl`, the result in [1], in experiment [2], in experiment [3], in [4], in [5] and in experiment [6] was inactive. Moreover, the result in [7], in [8], in [9], in experiment [10], in [12] and in experiment [14] was inactive. Moreover, the result in experiment [15], in experiment [16], in [17], in experiment [18] and in experiment [19] was inactive.

In general, AC50 refers to the concentration at which the activity in the assay is half-maximal.
